# Assay outcomes as filed in PubChem.
# aSyn UTR act = Activators via SNCA 5'UTR binding, MLPCN | hit rate 7.1% among 300,000 | alpha-synuclein 5'UTR reporter, activators screen | activity score, % (tested at 7.5 µM), hits read low; in the data active = activity score below about -60%
# The depositor's hits bear a star. These entries were drawn from the full list.
SMILES,aSyn UTR act
COc1cccc(-c2nnc(-c3ccccc3[N+](=O)[O-])o2)c1,-136*
CCN1C=CC(=C2C(=O)c3ccccc3C2=O)C=C1,96
COc1ccccc1-c1nc(-c2ccccn2)no1,77
NC(=Nc1ccccc1)NC(=O)c1nc(Cl)c(N)nc1N,-126*
Cc1ccc(C)c(Nc2c([N+](=O)[O-])cc(C(=O)N3CC(=O)Nc4ccccc43)cc2[N+](=O)[O-])c1,78
CCC(=NCCc1c(C)[nH]c2ccc(C)cc12)C1=C(O)CC(c2ccccc2)CC1=O (configuration not stated),104
Cc1ccc(N(C)S(=O)(=O)c2ccc(-c3cnc(C4CC4)o3)cc2)cc1,84
Cc1ccc(N2C(=O)c3ccccc3NC2C(C)Cc2ccc3c(c2)OCO3)cc1 (configuration not stated),-68*
O=c1cc(NS(=O)(=O)c2ccccc2)nc(SCc2ccccc2Cl)[nH]1,58
Cc1ccsc1C(=O)NCCc1nnc2ccccn12,-78*
CCOC(=O)CNC(=O)CSc1nnc(NC(=O)c2ccc(C)cc2)s1,74
Cc1ccc(CNC(=O)Nc2ccc(C)cc2)cc1,-75*
Cc1cc(C(F)(F)F)c2c(N)c(C(=O)Nc3cc(C)on3)sc2n1,-125*
Cc1ccc(N=C(c2cccs2)N2CCOCC2)cc1,-66*
N#Cc1ccc(OCc2noc(-c3ccsc3)n2)cc1,-81*
Cc1ccc(/C=N/NC(=O)c2cccs2)o1,-65*
CC(=O)N(C)c1ccc(N=NC2C(=O)N(C(N)=S)N=C2C)cc1 (configuration not stated),-93*
O=C(NCCc1ccccc1)c1cc(-c2ccco2)on1,-321*
Cc1ccc(N=Cc2c(O)ccc3ccccc23)cc1F,-111*
CCc1c(C(=O)Nc2ccc(OC)cc2)[nH]c(C)c1C(C)=O,-93*
CCCCc1nc2cc(C(=O)N3CCC(O)CC3)ccc2o1,-83*
Cc1ccc2nsnc2c1NC(=O)c1ccc([N+](=O)[O-])o1,-173*
c1ccc(-c2noc(-c3ccc4ccccc4c3)n2)cc1,77
O=C(CC(SCc1ccco1)c1ccc(O)cc1)c1cccs1 (configuration not stated),-168*
c1ccc(-c2nnc(-c3ccccc3)o2)cc1,-96*
SMILES,aSyn UTR act
CCc1ccc(C(=O)NCc2cccs2)s1,-63*
CN=C(c1ccc(C)cc1)n1c(=S)nc(-c2ccc(C)cc2)n(C)c1=S,-149*
CNc1sc(C(=O)c2ccc(F)cc2)c(N)c1-c1nc2ccccc2s1,-137*
Cc1ccc(-n2nnc(-c3cccnc3)n2)cc1,-117*
CCc1c(C)c2ccc(OCC(=O)OC(C)C)c(C)c2oc1=O,-107*
O=C(c1cc(-c2cccc(O)c2)on1)N1CCCCCC1,-119*
Cc1csc(NC(=O)c2ccc3c(=O)n4c(nc3c2)CCCCC4)n1,-139*
CCOC(=O)/C(C#N)=C/c1c(N2CCN(c3ccccc3)CC2)nc2ccccn2c1=O,-62*
O=[N+]([O-])c1ccccc1-c1ccc(C(=S)N2CCCC2)o1,-132*
Cn1cc(Cl)c(C(=O)N/N=C/c2ccc3c4c(cccc24)CC3)n1,-126*
CCC(=O)NCCc1nc2cc(NC(=O)COc3ccccc3)ccc2n1C,-113*
CCOc1ccc(C(=O)Nc2nc(C)c(C(=O)OC)s2)cc1,-97*
O=C(Nc1cccc(-c2csc(Nc3ccccc3)n2)c1)c1cc([N+](=O)[O-])cc(C(F)(F)F)c1,-87*
c1ccc(OCc2nc(-c3ccncc3)no2)cc1,-82*
COCCSc1nnc(NC(=O)C(C)(C)C)s1,-90*
O=c1[nH]c2ccccc2nc1/C=C/c1ccccc1,-165*
Cc1ccc(CN=c2c([N+](=O)[O-])nn(-c3ccc(Cl)cc3)n2O)cc1,-69*
CC(C)(C)c1ccc(OCc2ccc(C(=O)NN)o2)cc1,-107*
COc1ccc2c(c1)O/C(=C\c1ccccc1C)C2=O,-131*
CSc1nsc(SCC(=O)Nc2ccc(F)cc2F)n1,-101*
O=C(c1cccs1)c1coc2ccc(O)cc12,-200*
C(=C\c1ccncc1)/c1ccccc1,-73*
N=C1C(c2nc3ccccc3[nH]2)=C(O)CN1c1ccccc1,-293*
O=c1c2cc(Br)ccc2[nH]c(=S)n1Cc1ccccn1,-70*
c1ccc(-c2nnc(CN3CCCCC3)o2)cc1,-74*
SMILES,aSyn UTR act
Cn1c(=O)c(/C=C/c2ccccc2)nc2ccccc21,-291*
O=C(NCc1ccccc1)C1CCN(S(=O)(=O)c2cc([N+](=O)[O-])ccc2Cl)CC1,-67*
O=C(Cc1ccccc1)NNc1ccc2ccccc2c1,-101*
COc1ccc(C)cc1N(C(=O)COc1ccccc1)c1nc2ccccc2s1,-92*
c1ccc(CN2CCC(Nc3nc(-c4cccnc4)nc4ccccc34)CC2)cc1,-83*
COc1cnc(-c2ccccn2)nc1N(C)C,99
Cc1ccc(C(=O)NNc2cc(N3CCCC3)nc(N3CCCC3)n2)cc1,74
COc1ccc(-c2cc(C(=O)N3CCN(c4ccccn4)CC3)c3ccccc3n2)cc1,-140*
COc1ccc(-c2cc(O)cc(O)c2)cc1,-143*
CCOC(=O)N/N=C/c1cc(C)n(-c2ccccc2)c1C,-75*
CCCCN(Cc1ccccc1)c1ncnc2nc[nH]c12,-63*
O=C(NC(=S)Nc1cc([N+](=O)[O-])ccc1Cl)c1ccccc1,-85*
COc1ccc(C(=O)Nc2ccc(NC(=O)c3ccccc3OC)nc2)cc1,-96*
COCC(C)n1c(SCc2cc(=O)n3cc(C)ccc3n2)nc2ccccc2c1=O (configuration not stated),64
CN(C)CCN(C(=O)c1ccc(N2C(=O)CCC2=O)cc1)c1nc2cc3c(cc2s1)OCCO3,-75*
COc1ccc(C(=O)Nc2nc3ccc(OC)cc3s2)cc1,-277*
COc1ccc(-c2csc(Nc3ccccc3)n2)cc1,-150*
COc1ccc(-c2csc(NC3=NCCCCC3)n2)cc1,-91*
Cn1c(-c2ccc3ccccc3n2)nc2cnccc21,-74*
CC(C)n1cc(NC(=O)c2cc(-c3ccccc3)on2)cn1,-218*
CCOC(=O)/C(=C/c1ccccc1)NC(=O)c1ccco1,-65*
COCCNC(=O)Cn1nc(-c2ccccc2OC)ccc1=O,-62*
Cc1ccc(S(=O)(=O)N/N=c2\sc3ccccc3n2C)cc1,-115*
O=C(Nc1ccccc1)OCc1cc(-c2ccccc2Cl)on1,-160*
Cc1ccc2nc(-c3ccc(NC(=S)NC4CC(C)(C)NC(C)(C)C4)cc3)sc2c1,121
SMILES,aSyn UTR act
Cc1cc(C(=O)Nc2ccc(Cl)cc2)c(C)n1-c1ccccc1,87
C=CCNC(=O)C1CC(=O)N(c2ccc(OCc3ccc(F)cc3)cc2)C1 (configuration not stated),-95*
Oc1csc(Cc2nc(-c3ccc4ccccc4c3)cs2)n1,-236*
COc1ccc(Oc2nnc(C)c3ccccc23)cc1,-175*
CCN(CC)c1ccc(C(=O)Nc2ccccc2)cc1[N+](=O)[O-],-151*
O=C(Nc1ccc2c(c1)CCC2)c1cc2ccccc2o1,-188*
CC1CCCN(C(C(=O)NC2CCCCC2)c2cc3c(cc2[N+](=O)[O-])OCO3)C1 (configuration not stated),-81*
